Screening data (PubChem BioAssay)
An excerpt weighted towards active compounds, which were near 2.7% of everything screened.
ATXN viability – Viability Counterscreen for Primary qHTS for Inhibitors of ATXN expression. Potency, µM (series often up to 56.7 µM), usual class: cytotoxic. S2 cells (HEK-293 line with an ATXN2-luciferase reporter) viability, CellTiter-Fluor protease fluorescence, 24 h. 400,000 compounds, 0.49% hits; also: nearly all actives have a fitted effect of over 40% in size
12-LOX inh – Primary qHTS assay for inhibitors of human arachidonate 12S-lipoxygenase (ALOX12): Round 2 | Polyunsaturated fatty acid lipoxygenase ALOX12 (Homo sapiens), P18054 | purified 12hLO, xylenol orange hydroperoxide absorbance | Potency, µM (titrated, usually from 108 µM), inactives show top-dose activity change, negative = inhibition, usual class: inhibitors | 580,000 compounds, 1.1% hits; also: % is scaled to controls: 0 for no effect and ±100 for the full control effect
Target sequence (P18054 whole entry, looked up): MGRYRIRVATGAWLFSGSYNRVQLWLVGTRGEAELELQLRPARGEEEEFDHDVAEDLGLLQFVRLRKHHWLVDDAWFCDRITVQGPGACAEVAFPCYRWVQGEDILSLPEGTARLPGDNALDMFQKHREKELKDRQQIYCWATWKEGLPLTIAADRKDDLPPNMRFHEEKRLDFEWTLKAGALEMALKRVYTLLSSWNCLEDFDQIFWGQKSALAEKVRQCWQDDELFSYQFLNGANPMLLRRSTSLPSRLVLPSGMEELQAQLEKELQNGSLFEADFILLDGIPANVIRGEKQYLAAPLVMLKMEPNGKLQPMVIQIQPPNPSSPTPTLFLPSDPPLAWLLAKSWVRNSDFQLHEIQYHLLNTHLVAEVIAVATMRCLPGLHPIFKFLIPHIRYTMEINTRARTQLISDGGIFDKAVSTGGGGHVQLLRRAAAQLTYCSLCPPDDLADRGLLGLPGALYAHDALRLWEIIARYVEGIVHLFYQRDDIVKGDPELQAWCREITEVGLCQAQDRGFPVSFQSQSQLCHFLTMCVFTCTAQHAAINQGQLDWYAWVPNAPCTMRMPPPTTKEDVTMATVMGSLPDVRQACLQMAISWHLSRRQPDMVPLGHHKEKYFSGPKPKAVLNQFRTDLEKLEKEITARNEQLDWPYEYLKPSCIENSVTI
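Purified human 12hLO at 150 nM in 25 mM Hepes, 0.01% Triton X-100, pH 7.0, preincubated 15 min at room temperature with compound. Reaction started with 40 uM arachidonic acid, 30 min at room temperature. Hydroperoxide measured by Fe-xylenol orange, 573/405 nm absorbance ratio.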
ATXN2 expr inh – Primary qHTS for Inhibitors of ATXN expression | Potency, µM (top dose mostly 57 µM), for inactives: top-dose activity change, negative = inhibition, actives largely listed as inhibitors | HEK-293 ATXN2-luciferase reporter, luminescence, 24 h | AID 1745845, 2022 | 360,000 compounds, 0.72% hits; also: % is scaled to controls: 0 for no effect and ±100 for the full control effect; nearly all actives have a fitted effect of over 55% in size
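ATXN2-luciferase reporter cells (luciferase flanked by upstream and downstream ATXN2 gene portions) were treated 24 h at 37 °C with compounds at up to 57 uM. SteadyGlo luminescence gave expression; GF-AFC fluorescence gave viability.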
HepG2 tox – qHTS for Inhibitors of TGF-b: Cytotox Counterscreen; 410,000 compounds, 0.76% hits; HepG2 CAGA-GFP viability, ATP luminescence, 18 h; AID 588856, 2011; Potency, µM (doses to about 46.1 µM), without a hit: top-dose activity change, negative = cytotoxicity, hits mostly cytotoxic
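HepG2 CAGA-GFP cells (1000/well, DMEM with 1% FBS) received compound, then TGF-beta at 500 pg/mL final, and were incubated 18 hours at 37 degrees C. Viability was read by CellTiter-Glo luminescence. Media-only wells were set as complete cell-killing and DMSO as no toxicity.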
TGFb SMAD3 inh – qHTS for Inhibitors of TGF-b; HepG2 CAGA-GFP TGF-b/SMAD3 reporter, GFP fluorescence, 18 h; TGF-beta stimulated, 500 pg/mL final; Potency, µM (top dose mostly 46.1 µM), for inactives: top-dose activity, negative = inhibition, usual class: inhibitors; 410,000 compounds, 1.2% hits; also: % is scaled to controls: 0 for no effect and ±100 for the full control effect; nearly all actives have a fitted effect of over 65% in size
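Cell-based qHTS in HEPG2 carrying a CAGA-GFP Smad reporter; compounds added before 500 pg/mL final TGF-beta, 18 h incubation at 37 degrees C, GFP fluorescence quantified per cell by imaging cytometry.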
* hit, by the source's call; i = inactive; ? = inconclusive; / = not tested or not shown; ! = repeats disagree; [ ] = dose if it differs, or a comment. Calls follow the shape of the dose curve; as a rule, active = well fitted curve in the direction sought with a large enough effect; inconclusive = small, poorly fitted or top-dose-only effect, or another doubt; inactive = no such curve, though single readings can be large; an effect the other way counts as inactive or inconclusive. Potency is read from the fitted curve at half-maximal effect.

SMILES	ATXN viability	12-LOX inh	ATXN2 expr inh	HepG2 tox	TGFb SMAD3 inh
O=C(N/N=C/c1ccc(O)cc1O)c1ccncc1	i	21%	22µM*	21%	14%
Cc1cccc(-c2[nH]ncc2-c2ccc3ncccc3n2)n1	/	-28%[57.4 µM]	6%	/	/
Cc1ccc(-c2cc(C(=O)N3CCC(C(N)=O)CC3)c3ccccc3n2)c(C)c1	/	-5%	/	/	/
CCc1cccc(NC(=O)C2CCCN(c3cnn(Cc4ccccc4)c(=O)c3)C2)c1 (configuration not stated)	/	40µM*	/	/	/
Cc1nc2ccccc2n1/N=C/c1ccc([N+](=O)[O-])o1	i	-3%	?	-106%	11µM*
CCCN(C)CCCOc1cc2nc(N3CCCN(C)CC3)nc(NC3CCN(C)CC3)c2cc1OC	/	/	/	-1%	14µM*
CCCC(O)(C(N)=O)c1ccccc1 (configuration not stated)	/	15%	/	/	/
Oc1ccc(-c2nc(-c3cc4ccccc4o3)cs2)cc1	/	11µM*	/	/	/
COc1cccc(NS(=O)(=O)c2ccc3c(c2)[C@H]2C=CC[C@H]2[C@@H](c2ccccc2Cl)N3)c1	i	?	0%	-50%	11µM*
Cc1ccc(CNC(=O)c2scnc2C)cc1	/	23%	/	/	/
CN(C)c1ccc(C=c2c3ccccc3n3c2cc(-c2ccccc2)[n+]3C)cc1	6µM*	40µM*	?	7.9µM*	?
COc1cccc(-c2cc(NC=O)c3ncc(-c4ccc(C(C)=O)cc4)n3c2)c1	i	-10%	?	2%	18µM*
CCCC(C)C(=O)Nc1nc(C)c(-c2csc(Nc3ccccc3OC)n2)s1 (configuration not stated)	i	45µM*	6%	-5%	9%
COc1ccc(OC)c(CCNC(=O)c2ccc(Cl)c(N3C(=O)CCS3(=O)=O)c2)c1	/	-5%	/	/	/
Cc1ccc2c(c1)Oc1ccc(NC(=O)CCl)cc1C(=O)N2	10µM*	?	?	8.9µM*	14µM*
O=C(Cn1nc2c(cc1=O)CCCC2)NC1CCCc2c1[nH]c1ccccc21 (configuration not stated)	/	35µM*	/	/	/
COc1cccc(C(NC(C)=O)c2ccc3cccnc3c2O)c1 (configuration not stated)	?	19%	?	-25%	?
O=C(CSc1nc(-c2ccccc2)cn1-c1ccccc1F)Nc1ccc(F)cc1	?	-10%	-38%	-21%	14µM*
N#C/C(=C/c1ccc(N2CCCCC2)o1)c1cccc(F)c1	i	10µM*	109%	-22%	75%
CN1CCN(C2CN(Cc3cn(Cc4ccc(Cl)cc4)nn3)S(=O)(=O)C2)CC1 (configuration not stated)	i	28µM*	-6%	/	/
O=C(Nc1cccc2[nH]ccc12)C(=O)NC1CCCC1	/	5%	/	/	/
O=C(NCCOc1ccccc1)c1cc2ccccc2oc1=O	/	18%	/	/	/
CN1CCN(c2nc(-c3ccc(C(C)(C)C)cc3)nc3ccccc23)CC1	i	32µM*	/	-82%	?
COc1ccccc1OCC(=O)OC/C(O)=C(\C#N)c1nc2ccccc2[nH]1	3.2µM*	1%	/	2%	-11%
CCCCCCCn1c2c(c(=N)c3c1CCC3)CCCC2	?	?	1.9µM*	-12%	?
SMILES	ATXN viability	12-LOX inh	ATXN2 expr inh	HepG2 tox	TGFb SMAD3 inh
O=c1c2ccccc2sn1-c1ccc(S(=O)(=O)N2CCCCC2)cc1	?	?	4%	6%	-1%
Cc1cc(C)n(-c2nc3c(c(=O)n(C)c(=O)n3C)n2Cc2c(F)cccc2Cl)n1	/	43%	/	/	/
Nc1c(C(=O)N2CCOCC2)sc2nc3c(cc12)CCCC3	i	13%	3.2µM*	-16%	4%
CCCCCCCCCC[n+]1ccc(/C=C/c2c[nH]c3ccccc23)c2ccccc21	/	/	/	13µM*	7.1µM*
CCOC(=O)c1c(NC(=S)NNS(=O)(=O)c2ccc(Br)cc2)sc2c1CCCCC2	i	32µM*	-2%	-21%	-23%
COc1cccc2c(C)nc(Nc3nc(-c4ccccc4)cc(=O)[nH]3)nc12	/	0%	/	/	/
CC(C)NC(=O)c1ccc(Cn2cnc3ccccc3c2=O)cc1	/	46%	/	/	/
Cc1cc(C)c(C(=O)COC(=O)c2cc(=O)[nH]c3ccccc23)cc1C	/	-5%	/	/	/
Cc1cccc(-n2ncc(C(=O)N3CCN(C4CCCCC4)CC3)c2C2CCN(C(=O)OC(C)(C)C)CC2)c1	/	-9%	/	-18%	8.9µM*
CN(C)/C=C/C(=O)c1ccc(-n2cccc2)cc1	i	?	16%	-14%	-5%
O=C(CCS(=O)(=O)c1ccccc1)Nc1nnc(C(F)(F)F)s1	i	-10%	30%	-9%	?
Cc1ccccc1Nc1cc(C(=O)NCCc2ccc(Cl)cc2)c2ccccc2n1	?	?	?	-34%	?
COc1ccccc1Oc1c(CCC(=O)NCc2ccco2)c(C)nn1-c1ccc(F)cc1	/	-2%	/	/	/
Cc1ccc(S(=O)(=O)N2CCN(C(=O)CNC(=O)c3ccc4c(c3)OCO4)CC2)cc1	/	-1%	/	/	/
CCOC(=O)c1cc2cc(C(=O)NC(C)CC)ccc2[nH]1 (configuration not stated)	/	-16%	/	/	/
O=C(N/N=C/Cc1ccccc1)C1CC1	/	18%	/	/	/
O=C(CN1c2ccccc2Sc2ccccc21)NNC(=S)Nc1ccc(Cl)cc1	i	14µM*	-23%	-13%	?
O=S(=O)(Nc1nc2ccccc2nc1NCc1ccc(Cl)cc1)c1ccccc1	/	15%	/	/	/
COc1ccc(C(=O)CCS(=O)(=O)c2ccc(C)cc2)cc1OC	i	-64%	2%	16µM*	?
COc1ccc(NC(=O)CSc2nc(O)cc(=O)n2-c2ccc(OC)cc2)cc1	i	13µM*	13%	-23%	2%
CCCCOc1ccc(Br)cc1/C(C)=N/NC1=NCCN1	/	?	18µM*	11µM*	?
Cc1ccc(C(=O)Nc2cccc(C(F)(F)F)c2)cc1Nc1ccccn1	32µM*	?	?	-2%	-1%
COc1ccc(Nc2nccc3c(=O)cc(N4CCOCC4)oc23)cn1	/	25µM*	/	/	/
CN(C)C(=O)c1ccc(NC(=O)COc2ccccc2-c2ccccc2)cc1	/	5%	/	/	/
CC(=O)NCCCNC(=O)NC1CCC(C)CC1 (configuration not stated)	/	-22%	/	/	/
